Measured values published in PubChem BioAssay AID1814 (Broad Institute, 2009).
Screen size: about 300,000 compounds; about 22,000 (7.3%) were called active. Inconclusive results (about 2%) are left out. This is one part of a sample in which actives are shown more often than they occur. Cut-off read from the data, not from the text of the source: active = activity score below about -60%; inconclusive = mostly about -28% to -61%; inactive = positive scores.

Test: Activators via SNCA 5'UTR binding, MLPCN (AID 1814)
Settings: alpha-synuclein 5'UTR reporter, activators screen; stronger effect = lower value; tested at 7.5 µM

SMILES | activity score
O=C(/C=C/c1ccc(Cl)cc1)Nc1ccc(Br)cn1 | -62.5% (active)
COc1ccc(C(=O)/C=C/c2cccnc2)c(OC)c1 | -81.3% (active)
CNS(=O)(=O)c1ccc(NC(=O)Nc2ccc3c(c2)OCO3)cc1 | -63.6% (active)
COc1cc(OC)cc(C(=O)Nc2ccc(-c3nc4ccccc4o3)c(O)c2)c1 | -61.8% (active)
O=C(NC1=NCCS1)c1ccc(Cl)s1 | -112% (active)
O=C(CN1C(=O)COc2ccccc21)Nc1ccc(F)cc1 | -126% (active)
CCOC(=O)c1cnc(-n2nc(C)cc2C)nc1NNc1cc(C)nc(-c2ccccc2)n1 | 105% (inactive)
Cc1ccc(Cc2nc(-c3cccc(C)c3)no2)cc1 | -173% (active)
C/C(=N\NC(=O)Cc1ccc(Cl)cc1)c1ccccn1 | 85.6% (inactive)
CCN(CC)S(=O)(=O)c1ccc(-c2cn3ccc(C)cc3n2)cc1 | -169% (active)
COc1ccc2nc(Nc3nc4ccc(NC(C)=O)cc4s3)sc2c1 | -95.5% (active)
S=c1[nH]nc(-c2cccnc2)n1/N=C/C(Cl)=C\c1ccccc1 | -177% (active)
O=C(Nc1ccc(N2CCOCC2)nc1)c1c(F)cccc1F | -91.2% (active)
Cc1cc(C(=O)N/N=C\C(Br)=C\c2ccccc2)c(C)o1 | -124% (active)
O=C(NCCc1c[nH]c2ccccc12)c1cc2ccccc2oc1=O | -188% (active)
CCN(CC)C(=O)c1sc2nc(-c3ccccc3)ccc2c1N | -178% (active)
O=C(CSc1ccccc1)Nc1ccc(C(=O)Nc2cccc(O)c2)cc1 | -104% (active)
COc1ccc(-c2cn(-c3ccc(OC)cc3)c(=S)[nH]2)cc1 | -129% (active)
Cc1cccn2c(=O)c3cc(C(=O)NCCN4CCOCC4)c(=N)n(Cc4cccnc4)c3nc12 | 97% (inactive)
Fc1ccc2nc(N3CCCCC3)sc2c1 | -129% (active)
O=C(Nc1ccc(Cl)c(Cl)c1)N1CC=C(c2ccccc2)CC1 | -65.8% (active)
Brc1ccc2nc(N3CCCC3)sc2c1 | -105% (active)
Cc1ccccc1-c1n[nH]c(=S)n1/N=C/c1ccc(-c2ccccc2Br)o1 | 57.9% (inactive)
Cc1cc(C)c(C#N)c(SCC(=O)Nc2ccccc2)n1 | -212% (active)
Nc1nonc1-c1noc(-c2ccc(Br)o2)n1 | -80.6% (active)
Cc1cc2c(C)nc(N/N=C/c3ccccc3)nc2o1 | -123% (active)
O=C1c2ccccc2C(=O)N1CCOc1ccc(F)cc1 | -91.2% (active)
Cc1nn2c3cc(N4CCOCC4)ccc3nc2c2ccccc12 | -149% (active)
Cc1ccc2nc(-c3ccc(SCC(=O)Nc4cc(C)on4)nc3)[nH]c2c1 | -160% (active)
COc1ccc2nc(Nc3nc(-c4ccncc4)cs3)sc2c1 | -122% (active)
